Key:
Conditions in all cases: concentration: 1 μM,replicates: in singlicate; n = 1
[1] = test system: JAK1(JH2domain-pseudokinase)
[2] = test system: JAK2(JH1domain-catalytic)
[3] = test system: JAK3(JH1domain-catalytic)
[4] = test system: T1, JNK1
T1 construct: gene MAPK8

[5] = test system: T2, JNK2
T2 construct: gene MAPK9

[6] = test system: T3, JNK3
T3 construct: gene MAPK10

[7] = test system: KIT-autoinhibited
[8] = test system: KIT
[9] = test system: LATS1
[10] = test system: LATS2
[11] = test system: LCK
[12] = test system: LIMK1
[13] = test system: LIMK2
[14] = test system: T4, LKB1
T4 construct: gene STK11

[15] = test system: T5, LOK
T5 construct: gene STK10

[16] = test system: LRRK2
[17] = test system: LTK
[18] = test system: LYN
[19] = test system: T6, LZK
T6 construct: gene MAP3K13

[20] = test system: MAK
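Further: KINOMEscan kinase panel screen.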

| SMILES | %Inh [1] | %Inh [2] | %Inh [3] | %Inh [4] | %Inh [5] | %Inh [6] | %Inh [7] | %Inh [8] | %Inh [9] | %Inh [10] | %Inh [11] | %Inh [12] | %Inh [13] | %Inh [14] | %Inh [15] | %Inh [16] | %Inh [17] | %Inh [18] | %Inh [19] | %Inh [20] |
| --- | --- | --- | --- | --- | --- | --- | --- | --- | --- | --- | --- | --- | --- | --- | --- | --- | --- | --- | --- | --- |
| COc1cc(Nc2nccc(N3CCC(NC(=O)c4cccc(C#N)c4)C3)n2)cc(OC)c1OC (stereo not shown) [GSK1379751] | 2% | 98% | 22% | 30% | 15% | 33% | 0% | 43% | 0% | 0% | 0% | 92.6% | 17% | 0% | 0% | 0% | 2% | 0% | 33% | 7% |
| COc1cc2c(Nc3ccc(NC(=O)c4ccccc4)cc3)ncnc2cc1OCCCN1CCOCC1 [GSK301329] | 0% | 0% | 0% | 0% | 19% | 12% | 41% | 99.1% | 0% | 0% | 87% | 3% | 0% | 0% | 77% | 33% | 27% | 52% | 55% | 0% |
| COC(=O)c1cccc(NC(=O)NC2CCN(c3ccnc(Nc4cc(OC)c(OC)c(OC)c4)n3)C2)c1 (stereo not shown) [GSK1379767] | 13% | 82% | 0% | 16% | 20% | 28% | 0% | 77% | 0% | 17% | 7% | 0% | 35% | 0% | 45% | 0% | 83% | 0% | 54% | 36% |
| CSc1nccc(-c2c(-c3ccc(F)cc3)ncn2CCCN2CCOCC2)n1.Cl [SB-217146] | 40% | 39% | 0% | 10% | 45% | 34% | 32% | 0% | 0% | 0% | 0% | 3% | 0% | 0% | 8% | 0% | 4% | 0% | 0% | 0% |
| Cn1ccc2ncnc(Oc3ccc(NC(=O)Nc4cccc(C(F)(F)F)c4)c(F)c3)c21 | 7% | 6% | 29% | 11% | 0% | 0% | 75% | 100% | 15% | 0% | 75% | 0% | 2% | 0% | 99.9% | 31% | 84% | 24% | 0% | 27% |

From article PMC5540273 (PLoS ONE, 2017)
